From ChEMBL document CHEMBL4513216, “Probing the Open Global Health Chemical Diversity Library for Multistage-Active Starting Points for Next-Generation Antimalarials” (ACS Infect Dis, 2020)
Screen size: about 69,000 compounds; about 8,600 (12%) showed an effect of 50% or more. Shown is part of a subset that was picked to be rich in strong results.

Tested on: Plasmodium berghei
Assay: Screen against P. berghei liver stage (PbLuc), transformed with Luciferase, at 10uM
Format: functional, HepG2
Conditions: tested at 10 uM

How did the INHIBITION turn out when Cc1cc(Cl)ccc1-n1ncc(C(=O)N(C)CCc2ccccn2)c1N was run?
The INHIBITION was 29.3%.

For Cc1cc(N2CCN(C(=O)[C@@H]3C[C@H]4C=C[C@@H]3C4)CC2)cc(C)n1, which INHIBITION is on record?
Its INHIBITION is -1.84%.

With Cn1ncc(NCc2cc(F)cc(F)c2)c(Cl)c1=O as the compound, how does the INHIBITION read?
Its INHIBITION is 8.48%.

CC(C)c1n[nH]c(C2CN(C(=O)CCc3cscn3)CCO2)n1 (stereo not drawn) was tested. Which INHIBITION did it give?
The INHIBITION was -15.52%.

Cn1cc(C2=CCN(CCC(=O)NCc3ccc(Cl)cc3)CC2)cn1 was tested. Which INHIBITION did it give?
Its INHIBITION is 33.7%.

For CCS(=O)(=O)N1CCN(Cc2cccnc2)c2nc(C)ccc2C1, which INHIBITION is on record?
Its INHIBITION is 38.1%.

For CO[C@@H]1CCN(Cc2cccs2)[C@H]1Cc1ccncc1, which INHIBITION is on record?
The INHIBITION was 62.5%.

With COc1ccc2c(c1)NC(=O)C2OC(=O)CCc1ccc(F)cc1 (stereo not drawn) as the compound, how does the INHIBITION read?
The INHIBITION was 14.9%.

O=C(c1cnccn1)N1CCCC(c2cccc(-n3ccnc3)n2)C1 (stereo not drawn) was tested. Which INHIBITION did it give?
The INHIBITION was 50.1%.

How did the INHIBITION turn out when O=c1c2c(ncn1CCO)nc1n2CCC1 was run?
The INHIBITION was 1.98%.

With CC(C)C1CN(C(=O)c2ccc(Cl)cn2)CCCN1CC1CC1 (stereo not drawn) as the compound, how does the INHIBITION read?
Its INHIBITION is 14.9%.

For O=S(=O)(Cc1ccccc1Cl)CC(O)CO (stereo not drawn), which INHIBITION is on record?
The INHIBITION was 27%.

With COc1cc(NC(=O)N2CCCC2c2nncn2C)ccc1Br (stereo not drawn) as the compound, how does the INHIBITION read?
The INHIBITION was 55.6%.

With Cc1cc(C)nc(N2CCC(c3cncc(-n4ccnc4)n3)CC2)n1 as the compound, how does the INHIBITION read?
The INHIBITION was 66.4%.

For CC(C)NC(=O)CC(C)NCc1cc(Cl)ccc1F (stereo not drawn), which INHIBITION is on record?
The INHIBITION was 27.6%.

Which INHIBITION does the source give for CCOCC(=O)NCC(Cc1cccc(F)c1)N1CCCCC1=O (stereo not drawn) here?
Its INHIBITION is 54.1%.

How did the INHIBITION turn out when CCC(CC)C(=O)N1CCOC2(COCCN(CC(=O)NC)C2)C1 (stereo not drawn) was run?
The INHIBITION was -13%.

With CC1CCN(C(=O)CSCc2nc(C3CC3)no2)CC1 as the compound, how does the INHIBITION read?
The INHIBITION was -42.2%.

CC(NC(=O)CCCOc1ccc(F)cc1)c1nnc2n1CCC2 (stereo not drawn) was tested. Which INHIBITION did it give?
Its INHIBITION is -12.2%.

CN1CCC(c2nnc3ccc(C(=O)N4CCCCC4)cn23)C1 (stereo not drawn) was tested. Which INHIBITION did it give?
Its INHIBITION is 82.8%.

Cc1ncsc1C(=O)N(Cc1ccccn1)C1CC1 was tested. Which INHIBITION did it give?
The INHIBITION was -2.95%.

For CCNc1nc2c(s1)C(=O)CN(C(=O)NCc1ccccc1)C2, which INHIBITION is on record?
Its INHIBITION is 66.4%.

Which INHIBITION does the source give for C[C@]1(O)CN(Cc2cccc(C(=O)O)c2)CC[C@@H]1Oc1cccc(F)c1 here?
The INHIBITION was 17.4%.

How did the INHIBITION turn out when Cc1nn(C)c(Cl)c1C(=O)NCc1cccnc1N1CCOCC1 was run?
The INHIBITION was -13%.

CC(C)N(C)Cc1nnc2n1CCCN(S(=O)(=O)C1CC1)C2 was tested. Which INHIBITION did it give?
The INHIBITION was 36.4%.

For CCc1cnc(N2CC[C@H]3[C@@H]2CCC(=O)N3CC2CCOCC2)nc1, which INHIBITION is on record?
Its INHIBITION is 51.2%.

With O=C(NC1CCCC1)O[C@H]1COCCN(c2nc3ccccc3s2)C1 as the compound, how does the INHIBITION read?
Its INHIBITION is 85.1%.

For COc1ccnc(N2CCN(C(=O)Cc3ccsc3)CC2)n1, which INHIBITION is on record?
Its INHIBITION is -47.6%.

With CC(=O)c1cccc(OCCCC(=O)N(C)Cc2cnc(C)s2)c1 as the compound, how does the INHIBITION read?
The INHIBITION was 55.4%.

How did the INHIBITION turn out when O=C(c1ccnnc1)N1CCn2cc(CN3CCCCC3)nc2C1 was run?
Its INHIBITION is 41.6%.

With CC(=O)N1CCN(CCNC(=O)NC(C)Cn2ccnc2)CC1 (stereo not drawn) as the compound, how does the INHIBITION read?
Its INHIBITION is 43.5%.

NC(=O)C1CN(Cc2c(O)ccc3oc4c(c23)CCCC4)CCO1 (stereo not drawn) was tested. Which INHIBITION did it give?
The INHIBITION was -66.7%.

With CC(C)CCc1cc(C(=O)O)nc2[nH]c(=O)[nH]c(=O)c12 as the compound, how does the INHIBITION read?
Its INHIBITION is 2.29%.

For CC(=O)N1CC(=O)N(c2cnn(C)c2)CC12CCN(Cc1cccs1)C2 (stereo not drawn), which INHIBITION is on record?
Its INHIBITION is 6.27%.

How did the INHIBITION turn out when COc1ccc(CNc2nc(C3CC3)nc3c(C)nn(C)c23)cc1 was run?
Its INHIBITION is -26.1%.

For CC(C)Oc1ccc(C(=O)N2CCCCC2Cn2cccn2)cn1 (stereo not drawn), which INHIBITION is on record?
The INHIBITION was -21.645%.

For CSc1nnc(C2CCN(C(=O)N3CCCC3)CC2)n1C(C)C, which INHIBITION is on record?
The INHIBITION was 20.09%.

With Cc1noc(C)c1-c1ccnc(C2CCN(S(=O)(=O)N(C)C)CC2)c1 as the compound, how does the INHIBITION read?
Its INHIBITION is 35.2%.

How did the INHIBITION turn out when Cc1ccc(CN(Cc2ncc[nH]2)C2CC(C)(C)NC(C)(C)C2)o1 was run?
Its INHIBITION is 91.6%.

With CC1c2ncc(CNC(=O)C3CC3)n2CCN1Cc1ccncc1 (stereo not drawn) as the compound, how does the INHIBITION read?
The INHIBITION was 6.55%.

Which INHIBITION does the source give for O=C(c1cc2c(s1)CCC2)N1CCN(c2cnccn2)CC1 here?
The INHIBITION was -8.66%.

CCn1cc2c(n1)CN(S(=O)(=O)c1cn(C)cn1)CC2COC (stereo not drawn) was tested. Which INHIBITION did it give?
Its INHIBITION is -18.5%.

Cc1csc(N(C)C(=O)C(c2c(F)cccc2Cl)N(C)C)n1 (stereo not drawn) was tested. Which INHIBITION did it give?
Its INHIBITION is 9.04%.

Cc1nn(C)c2ncnc(NCC(O)CN3CCCCC3)c12 (stereo not drawn) was tested. Which INHIBITION did it give?
The INHIBITION was 7.3%.

Which INHIBITION does the source give for OCc1nnn2c1CN(Cc1cccnc1)CCC2 here?
Its INHIBITION is 29%.

With O=C(C1CCCCO1)N1CCc2ncnc(NCCO)c2CC1 (stereo not drawn) as the compound, how does the INHIBITION read?
Its INHIBITION is 25.8%.

How did the INHIBITION turn out when COc1cc(NC2CCCN(c3ncccn3)C2)cc(OC)c1 (stereo not drawn) was run?
Its INHIBITION is 23.1%.

Which INHIBITION does the source give for O=C(COc1ccc(Cl)cc1)Nc1cnc(N2CCOCC2)nc1 here?
The INHIBITION was 52.7%.

How did the INHIBITION turn out when CC(NC(=O)Cc1cccs1)c1nnc2n1CCC2 (stereo not drawn) was run?
The INHIBITION was -12.2%.

With CCCS(=O)(=O)N1CCC(n2nc(-c3cc(C)oc3C)ccc2=O)CC1 as the compound, how does the INHIBITION read?
Its INHIBITION is 68.4%.

Which INHIBITION does the source give for Cc1nc(CN2C[C@H]3C[C@H](C(=O)NCC4CC4)N(C)[C@H]3C2)cs1 here?
Its INHIBITION is 19.8%.

O=C(CCc1cscn1)N1CCCC(n2cncn2)C1 (stereo not drawn) was tested. Which INHIBITION did it give?
The INHIBITION was 31.8%.

With CCOCC(=O)NCC(Cc1cccc(F)c1)n1cccc1 (stereo not drawn) as the compound, how does the INHIBITION read?
The INHIBITION was 47.2%.

How did the INHIBITION turn out when Cc1nn(C)c2c(N3CCSCC3)nc(C3CC3)nc12 was run?
The INHIBITION was 22.6%.

For CNC(=O)NC(=O)CCSc1ccccc1Cl, which INHIBITION is on record?
The INHIBITION was 41.8%.

With Cn1ncc2c(N3CCS(=O)(=O)CC3)nc(-c3cccnc3)nc21 as the compound, how does the INHIBITION read?
Its INHIBITION is 35%.

For Cc1ccc(OCCN(C)C(=O)CCCC(N)=O)c(C)c1, which INHIBITION is on record?
Its INHIBITION is -7.65%.

Which INHIBITION does the source give for Cc1cccc(NC(=O)c2sccc2C)n1 here?
The INHIBITION was -52.1%.

O=C(NCc1cc[nH]n1)N1CCN(c2ncccn2)CC1 was tested. Which INHIBITION did it give?
Its INHIBITION is 33.3%.

How did the INHIBITION turn out when CN(C)CC(=O)N1Cc2nnn(C)c2C(COCC2CC2)C1 (stereo not drawn) was run?
The INHIBITION was 24%.

For CN(Cc1nc(CS(C)(=O)=O)no1)c1ccccc1, which INHIBITION is on record?
The INHIBITION was 19.7%.

CC(C)N(C)CC(=O)NCCc1nc(C(F)(F)F)cs1 was tested. Which INHIBITION did it give?
The INHIBITION was -48.9%.

How did the INHIBITION turn out when O=c1c2c[nH]c(N3CCCC3)nc-2cn1CCc1ccc(Cl)cc1 was run?
Its INHIBITION is 15.1%.

CC1CCCN(CC(=O)N2CCC(c3ncc4c(n3)CCNC4)CC2)C1 (stereo not drawn) was tested. Which INHIBITION did it give?
The INHIBITION was 25%.

Which INHIBITION does the source give for Cc1ccc(N2CC[C@H]3O[C@@H](C(=O)NCc4ccco4)CC[C@H]32)nn1 here?
The INHIBITION was 21.6%.

CCN1CCC(CC(=O)NCCc2nc(C)cc(C)n2)CC1 was tested. Which INHIBITION did it give?
The INHIBITION was -26.1%.

Which INHIBITION does the source give for CCC(C)(N)c1nc(C(C)C)cc(=O)[nH]1 (stereo not drawn) here?
Its INHIBITION is -4.35%.

How did the INHIBITION turn out when COCCNC(=O)c1cc(OC)c2ccoc2c1 was run?
The INHIBITION was 27.7%.
